Test results as given in PubChem BioAssay (Tox21).
Inconclusive results are not listed. Active and inactive are the calls of the source. Unless noted, the call rests on the fitted dose curve; in most records, active means well fitted curve in the direction sought with a large enough effect in the repeat runs; inconclusive means weak or mixed curves; inactive means no such curve, though single readings can be large; an effect the other way counts as inactive or inconclusive.

Legend:
[1] = qHTS assay to identify small molecule agonists of the constitutive androstane receptor (CAR) signaling pathway - cell viability counter screen (AID 1224836); further: nearly all actives have a fitted effect of over 45% in size
Procedure, shortened: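 Counter screen multiplexed with the CAR reporter readout: HepG2 cells co-transfected with hCAR and the CYP2B6-2.2kb construct receive a 15-concentration compound series and 0.75 uM PK11195 (final), then CellTiter-Fluor fluorescence is read after 23 h.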

[2] = qHTS assay to identify small molecule antagonists of the constitutive androstane receptor (CAR) signaling pathway - cell viability counter screen (AID 1224837); further: nearly all actives have a fitted effect of over 45% in size
Procedure, shortened: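 In quantitative HTS format, compounds at 15 concentrations were applied to HepG2 cells double-transfected with hCAR and CYP2B6-2.2kb under 50 nM CITCO stimulation; live-cell protease activity was read after 23 hr via CellTiter-Fluor.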

[3] = biological target: Nuclear receptor subfamily 1 group I member 3 (Homo sapiens) (UniProt Q14994); assay: qHTS assay to identify small molecule antagonists of the constitutive androstane receptor (CAR) signaling pathway (AID 1224838); further: nearly all actives have a fitted effect of over 40% in size
Chain of Nuclear receptor subfamily 1 group I member 3 (Homo sapiens) (Q14994 whole entry, looked up): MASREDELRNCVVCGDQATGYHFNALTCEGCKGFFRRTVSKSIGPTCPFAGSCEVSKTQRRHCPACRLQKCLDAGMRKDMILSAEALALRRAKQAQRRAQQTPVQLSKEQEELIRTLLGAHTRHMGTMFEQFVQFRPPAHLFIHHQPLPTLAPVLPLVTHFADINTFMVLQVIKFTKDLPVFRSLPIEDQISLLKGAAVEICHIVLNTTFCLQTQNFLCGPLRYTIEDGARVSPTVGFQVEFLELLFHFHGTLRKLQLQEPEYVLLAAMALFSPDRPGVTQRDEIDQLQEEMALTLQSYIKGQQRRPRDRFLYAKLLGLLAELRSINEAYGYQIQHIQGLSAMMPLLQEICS
Procedure, shortened: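 CITCO-stimulated (50 nM final) HepG2 cells stably transfected with hCAR and CYP2B6-2.2kb luciferase were exposed to compounds at 15 concentrations for 24 h at 37 C/5% CO2. A luciferase reagent was added and luminescence recorded after 30 min.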

[4] = biological target: Nuclear receptor subfamily 1 group I member 3 (Homo sapiens) (UniProt Q14994); assay: qHTS assay to identify small molecule agonists of the constitutive androstane receptor (CAR) signaling pathway (AID 1224839); further: nearly all actives have a fitted effect of over 15% in size
Procedure, shortened: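 A 15-concentration quantitative screen uses HepG2 cells co-transfected stably with human CAR and CYP2B6-2.2kb reporter. Treatment lasts 24 h with 0.75 uM PK11195 final present; ONE-Glo luminescence is the signal.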

[5] = qHTS assay to identify small molecule antagonists of the estrogen related receptor signaling pathway with the pleiotropic PPARgamma coactivator (PGC) from Tox21 10K library - cell viability counter screen (AID 1224840; active means well fitted cell-killing curve with a large enough effect in the repeat runs, not every such curve was filed as active; further: nearly all actives have a fitted effect of over 40% in size)
Procedure, shortened: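 Viability counter screen, PGC/ERR cells: 17.5 h compound exposure at 37 C, CellTiter-Fluor fluorescence endpoint.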

[6] = qHTS assay to identify small molecule antagonists of the estrogen related receptor signaling pathway with the pleiotropic PPARgamma coactivator (PGC) from Tox21 10K library (AID 1224841; call rule not given here; further: actives are mostly falling curves and most rising ones were filed inactive; nearly all actives have a fitted effect of over 50% in size)
Procedure, shortened: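 In the PGC/ERR line, DMSO solutions of test chemicals are pin-delivered to 2,000 cells/well six hours after dispensing. Following eighteen hours' incubation, One-Glo reagent is added and luminescence recorded.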

[7] = qHTS assay to identify small molecule agonists of the estrogen related receptor signaling pathway with the pleiotropic PPARgamma coactivator (PGC) from Tox21 10K library (AID 1224842); further: nearly all actives have a fitted effect of over 15% in size
Procedure, shortened: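 Luminescence from One-Glo (30 min, room temperature) measured after PGC/ERR cells had 18 h at 37 C with pinned compound (23 nL in DMSO). Cells had been seeded at 2,000 per well and pre-incubated 6 h.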

[8] = biological target: Thyrotropin receptor (Homo sapiens) (UniProt P16473); assay: qHTS assay to identify small molecule agonists of the thyroid stimulating hormone receptor (TSHR) signaling pathway (AID 1224843; calls by dose curve; further: nearly all actives have a fitted effect of over 45% in size)
Chain of Thyrotropin receptor (Homo sapiens) (P16473 whole entry, looked up): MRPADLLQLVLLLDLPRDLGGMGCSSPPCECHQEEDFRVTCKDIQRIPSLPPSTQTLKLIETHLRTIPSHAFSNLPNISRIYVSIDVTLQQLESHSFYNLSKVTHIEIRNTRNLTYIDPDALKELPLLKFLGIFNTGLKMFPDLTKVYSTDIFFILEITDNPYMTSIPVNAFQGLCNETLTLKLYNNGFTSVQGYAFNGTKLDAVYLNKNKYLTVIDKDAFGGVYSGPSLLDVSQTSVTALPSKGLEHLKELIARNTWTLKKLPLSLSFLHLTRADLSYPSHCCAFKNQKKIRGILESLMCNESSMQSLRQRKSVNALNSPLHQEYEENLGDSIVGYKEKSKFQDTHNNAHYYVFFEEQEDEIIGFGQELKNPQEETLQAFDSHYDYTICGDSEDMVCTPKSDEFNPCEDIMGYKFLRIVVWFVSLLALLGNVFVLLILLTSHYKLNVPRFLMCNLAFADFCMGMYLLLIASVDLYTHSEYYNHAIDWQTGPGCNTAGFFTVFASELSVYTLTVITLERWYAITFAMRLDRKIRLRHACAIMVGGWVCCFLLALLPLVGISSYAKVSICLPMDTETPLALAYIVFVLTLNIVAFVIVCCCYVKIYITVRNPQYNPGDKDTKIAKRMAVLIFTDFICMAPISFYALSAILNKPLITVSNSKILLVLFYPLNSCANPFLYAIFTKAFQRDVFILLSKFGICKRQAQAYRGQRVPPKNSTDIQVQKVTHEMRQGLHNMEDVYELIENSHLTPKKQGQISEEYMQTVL
Procedure, shortened: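 A cell-based cAMP HTRF format was run in TSHR-transfected HEK293 cells, 800 per well. Treatment: 30 min, room temperature. Detection: 1 h with labelled cAMP and anti-cAMP cryptate. Concentration-response over 15 points, three replicates.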

[9] = qHTS assay to identify small molecule agonists of the hypoxia (HIF-1) signaling pathway - cell viability counter screen (AID 1224844; calls by dose curve; further: nearly all actives have a fitted effect of over 50% in size)
Procedure, shortened: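 Same wells as the HIF-1 reporter screen; ME-180 cells carrying HRE-bla, 17 hr treatment at 37C; CellTiter-Glo luminescence read after 30 min at room temperature.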

[10] = qHTS assay to identify small molecule agonists of H2AX (AID 1224845; active means well fitted activation curve with a large enough effect in the signal ratio in the repeat runs, not every such curve was filed as active; the % refers to the signal ratio)
Procedure, shortened: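 Phospho-H2AX Ser139 measured by HTRF (ex 320 nm; em 665 and 620 nm) after 24 hr antibody incubation. Compounds, 15 concentrations, 0.76% DMSO, were applied to CHO-K1 cells for 3hr at 37C before lysis.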

[11] = qHTS assay to identify small molecule agonists of the hypoxia (HIF-1) signaling pathway (AID 1224846; active means well fitted activation curve with a large enough effect in the signal ratio in the repeat runs, not every such curve was filed as active; the % refers to the signal ratio)
Procedure, shortened: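 In ME-180 cells bearing an HRE-bla construct, 17 h treatment with DMSO-dissolved compounds at 37C was followed by CCF4-AM loading to quantify reporter induction.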

[12] = qHTS assay to identify small molecule agonists of H2AX - cell viability counter screen (AID 1224847; calls by dose curve; further: top concentration of the series differs between compounds; nearly all actives have a fitted effect of over 30% in size)
Procedure, shortened: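 We seed wild-type CHO-K1 cells overnight, treat them for 3 hr at 37C with compounds in 15-concentration series, and quantify remaining viability by CellTiter-Glo luminescence.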

[13] = qHTS assay to identify small molecule antagonists of the estrogen related receptor (ERR) signaling pathway from Tox21 library (AID 1224848); further: nearly all actives have a fitted effect of over 50% in size
Procedure, shortened: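 ERR cell line, 2,000 cells/well. 6 h settle, then compound (DMSO) added; 18 h at 37 C; ONE-Glo luminescence after 30 min RT.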

[14] = qHTS assay to identify small molecule agonists of the estrogen related receptor (ERR) signaling pathway from Tox21 library (AID 1224849; calls by dose curve; further: nearly all actives have a fitted effect of over 15% in size); conditions: ERR reporter cell line, ONE-Glo luciferase, 18 h
Procedure, shortened: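 Reporter cells (ERR, NTP source) treated with Tox21 10K compounds 18 h, 37 C. Readout: ONE-Glo luminescence, 30 min RT.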

[15] = qHTS RealTime-Glo MT Cell Viability Assay in HepG2 cells - 24 hour (AID 1224867); further: nearly all actives have a fitted effect of over 50% in size
Procedure, shortened: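 Tox21 10K library screened in qHTS format on HepG2 cells carrying RealTime-Glo reagents. Compounds were added after a 5 h preincubation, and the luminescent signal from continuous culture was measured repeatedly during 40 h treatment.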

[16] = qHTS RealTime-Glo MT Cell Viability Assay in HEK293 cells - 32 hour (AID 1224868)
Procedure, shortened: (§1)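 Luminescence generated by NanoLuc from substrate produced by living HEK293 cells served as the viability signal. Each value reflects the reading at its stated time point during continuous 40 h compound exposure at 37 C.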

[17] = A CellTox Green Cytotoxicity Assay to monitor cytotoxicity in HEK293 cells - 0 hour (AID 1224869); further: nearly all actives have a fitted effect of over 50% in size
Procedure, shortened: (§2)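 Homogeneous no-lysis format: HEK293 cell suspension mixed with CellTox Green reagent, seeded, incubated 5 h at 37 C/5% CO2, then dosed by pintool with compound in DMSO.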

[18] = qHTS RealTime-Glo MT Cell Viability Assay in HepG2 cells - 40 hour (AID 1224870); further: nearly all actives have a fitted effect of over 50% in size
Procedure, shortened: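 Real-time viability: cells seeded at 600 per well together with NanoLuc and cell-permeant prosubstrate, compounds added after 5 h incubation. Luminescence tracked at 0, 8, 16, 24, 32 and 40 h of exposure.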

[19] = A CellTox Green Cytotoxicity Assay to monitor cytotoxicity in HEK293 cells - 40 hour (AID 1224871); further: nearly all actives have a fitted effect of over 45% in size
Procedure, shortened: as §2

[20] = qHTS RealTime-Glo MT Cell Viability Assay in HEK293 cells - 16 hour (AID 1224872)
Procedure, shortened: as §1
On the % scale 0 is the no-effect control and ±100 the full control effect.

O=Cc1ccc(Cl)cc1
inactive: Potency [1] | Potency [2] | Potency [3] | Potency [4] | Potency [5] | Potency [6] | Potency [7] | Potency [8] | Potency [9] | Potency [10] | Potency [11] | Potency [12] | Potency [13] | activity change, positive = activation ([14]; at 92.4 µM (top of the series)) -1.47% | Potency [15] | Potency [16] | Potency [17] | Potency [18] | Potency [19] | Potency [20]

CCC(CO)(CO)COCC(CC)(CO)CO
inactive: Potency [1] | Potency [2] | Potency [3] | Potency [4] | Potency [5] | Potency [6] | Potency [7] | Potency [8] | Potency [9] | Potency [10] | Potency [11] | Potency [13] | activity change, positive = activation ([14]; at 92.4 µM (top of the series)) 6.39% | Potency [15] | Potency [17] | Potency [18] | Potency [19] | Potency [20]

O=C(O)CP(=O)(O)O
inactive: Potency [1] | Potency [2] | Potency [3] | Potency [4] | Potency [5] | Potency [8] | Potency [9] | Potency [10] | Potency [11] | Potency [15] | Potency [16] | Potency [17] | Potency [18] | Potency [19] | Potency [20]

CCCCCCCCCCCCCCCCCl
inactive: viability change, negative = cytotoxic [1] -1.15% [at 19 µM] | activity change, negative = cytotoxicity [2] -1.23% [at 19 µM] | activity, negative = inhibition [3] -1.8% [at 19 µM] | activation [4] -1.81% [at 19 µM] | viability change, negative = cytotoxic [5] 6.02% [at 19 µM] | activity, negative = inhibition [6] 65% [at 19 µM] | activation [7] 5.12% [at 19 µM] | activation [8] 0.927% [at 19 µM] | activation (H2AX phosphorylation) [10] 1.73% [at 31.6 µM] | activation [11] 0.196% [at 15.8 µM] | activity, negative = inhibition [13] 15.7% [at 19 µM] | activity change, positive = activation ([14]; at 19 µM (top of the series)) 7.84% | activity change, negative = cytotoxicity [15] 5.56% [at 15.8 µM] | activity change, negative = cytotoxic [16] -2.48% [at 15.8 µM] | cytotoxicity [17] 1.64% [at 15.8 µM] | activity change, negative = cytotoxic [18] 12.5% [at 15.8 µM] | cytotoxicity increase [19] 10.8% [at 15.8 µM] | activity change, negative = cytotoxicity [20] 1.99% [at 15.8 µM]

CC(C)(C)c1ccccc1
inactive: Potency [1] | Potency [2] | Potency [3] | Potency [4] | Potency [5] | Potency [6] | Potency [8] | Potency [10] | Potency [11] | Potency [12] | Potency [13] | activity change, positive = activation ([14]; at 92.4 µM (top of the series)) 0.862% | Potency [15] | Potency [16] | Potency [17] | Potency [18] | Potency [19] | Potency [20]

CC(=O)OCC1=C(C(=O)O)N2C(=O)[C@@H](NC(=O)Cc3cccs3)[C@H]2SC1
inactive: Potency [1] | Potency [2] | Potency [3] | Potency [4] | Potency [5] | Potency [8] | Potency [9] | Potency [10] | Potency [11] | Potency [15] | Potency [16] | Potency [17] | Potency [18] | Potency [19] | Potency [20]
